Source: PubChem BioAssay (EPA / NIEHS)
Results filed as inconclusive are left out. Some structures have more than one record in an assay (separate samples or runs), and their calls can disagree. Active and inactive are the calls of the source. Rule for the calls, unless noted: active = hit-call score of the fitted dose curve at least 0.9, where 1 is the maximum; inactive = score below 0.9.

Columns and labels:
[1] = BSK_3C_VCAM1: BioMAP Diversity Plus: 3C Assay for Vascular cell adhesion molecule 1 (VCAM1) Biomarker Activity (AID 2282999); conditions: BioMAP 3C HUVEC, VCAM1 ELISA, cytokine-stimulated; actives raise or lower the signal
Outline: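 Vascular primary endothelium (human umbilical vein) was exposed to chemicals and assayed 24 h later. VCAM-1 levels came from ELISA, with DMSO serving as baseline for bidirectional fitting.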

[2] = BSK_4H_Eotaxin3: BioMAP Diversity Plus: 4H Assay for Eotaxin 3 Biomarker Activity (AID 2283000); conditions: primary human endothelial cells (HUVEC); actives raise or lower the signal
Outline: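 Human umbilical vein endothelial cells (BSK_4H system) dosed with test chemical; Eotaxin-3 (CCL26) measured by ELISA 24 h after dosing. Bidirectional curve fitting relative to DMSO negative control as baseline.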

[3] = target: human Peroxisome Proliferator-activated Receptor alpha (PPARa), PPARA (gene 5465) (UniProt Q07869); assay: ATG_PPARa_TRANS: Attagene TRANS-FACTORIAL HepG2 Assay for human Peroxisome Proliferator-activated Receptor alpha (PPARa) (AID 2283001; active = hit-call score of the fitted dose curve at least 0.9, where 1 is the maximum)
Sequence of human Peroxisome Proliferator-activated Receptor alpha (PPARa), PPARA (gene 5465) (Q07869 whole entry, looked up, the tested form may be a part): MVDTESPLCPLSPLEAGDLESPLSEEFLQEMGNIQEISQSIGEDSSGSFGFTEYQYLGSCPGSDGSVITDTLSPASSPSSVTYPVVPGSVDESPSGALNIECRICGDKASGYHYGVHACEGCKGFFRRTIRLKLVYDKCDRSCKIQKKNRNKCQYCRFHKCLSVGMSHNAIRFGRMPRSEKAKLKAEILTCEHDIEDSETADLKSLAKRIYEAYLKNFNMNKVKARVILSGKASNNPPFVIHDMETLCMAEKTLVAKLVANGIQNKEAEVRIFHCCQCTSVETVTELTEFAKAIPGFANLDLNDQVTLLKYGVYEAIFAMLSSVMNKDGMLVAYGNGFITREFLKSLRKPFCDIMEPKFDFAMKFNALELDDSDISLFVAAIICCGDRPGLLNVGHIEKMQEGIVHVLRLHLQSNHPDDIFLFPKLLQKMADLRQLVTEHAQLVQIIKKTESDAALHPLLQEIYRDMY
Outline: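 Exposure: 24 h, transiently transfected HepG2 cells. Endpoint: GAL4-UAS reporter mRNA, RT-PCR with capillary electrophoresis fluorescence. Baseline: DMSO; increases fitted.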

[4] = read-out: Intercellular Adhesion Molecule 1 (ICAM1), ICAM1 (gene 3383); assay: BSK_3C_ICAM1: BioMAP Diversity Plus: 3C Assay for Intercellular Adhesion Molecule 1 (ICAM1) Biomarker Activity (AID 2283003); conditions: primary human endothelial cells (HUVEC); actives raise or lower the signal
Outline: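 ELISA read-out of ICAM-1; HUVEC (primary human), 3C system, 24 h post-dosing; bidirectional fit vs DMSO baseline.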

[5] = target: human Retinoic Acid Receptor beta (RARb), RARB (gene 5915) (UniProt P10826); assay: ATG_RARb_TRANS: Attagene TRANS-FACTORIAL HepG2 Assay for human Retinoic Acid Receptor beta (AID 2283004; active = hit-call score of the fitted dose curve at least 0.9, where 1 is the maximum)
Sequence of human Retinoic Acid Receptor beta (RARb), RARB (gene 5915) (P10826 whole entry, looked up, the tested form may be a part): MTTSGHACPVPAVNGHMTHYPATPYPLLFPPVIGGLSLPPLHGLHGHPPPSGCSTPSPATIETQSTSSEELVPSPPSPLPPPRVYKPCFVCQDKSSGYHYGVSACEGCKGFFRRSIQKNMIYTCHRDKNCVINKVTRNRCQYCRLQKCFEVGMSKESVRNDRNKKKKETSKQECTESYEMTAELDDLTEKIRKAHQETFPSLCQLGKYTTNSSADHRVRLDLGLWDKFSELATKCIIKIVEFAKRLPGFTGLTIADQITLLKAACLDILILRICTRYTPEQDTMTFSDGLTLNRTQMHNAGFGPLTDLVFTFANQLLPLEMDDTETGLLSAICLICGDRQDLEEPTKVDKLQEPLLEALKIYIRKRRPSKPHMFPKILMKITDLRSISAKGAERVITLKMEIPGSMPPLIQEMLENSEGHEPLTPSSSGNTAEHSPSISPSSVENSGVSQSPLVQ
Outline: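 Induction of reporter mRNA from a chimeric RARb-Gal4 construct was measured by RT-PCR, FAM labelling, HpaI digestion and capillary electrophoresis. Measurements followed 24 h compound treatment of transiently transfected human HepG2 liver cells, with DMSO as baseline.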

[6] = BSK_3C_Proliferation: Cell Proliferation Assessment in the BioMAP Diversity Plus: 3C Assay (AID 2283006); conditions: primary human endothelial cells (HUVEC);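 for AC50: potency may reflect either rise or fall in cell number versus DMSO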
Outline: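 HUVEC, sub-confluent; 48 h chemical exposure; 10% TCA fix, 0.1% SRB stain, A560 total protein. Gain or loss of signal fitted both directions vs DMSO control.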

[7] = target: Peroxisome proliferator-activated receptor gamma (Homo sapiens) (UniProt P37231); assay: ATG_PPARg_TRANS: Attagene TRANS-FACTORIAL HepG2 Assay for human Peroxisome Proliferator-activated Receptor-gamma (PPARg) (AID 2283007; active = hit-call score of the fitted dose curve at least 0.9, where 1 is the maximum)
Sequence of Peroxisome proliferator-activated receptor gamma (Homo sapiens) (P37231 whole entry, looked up, the tested form may be a part): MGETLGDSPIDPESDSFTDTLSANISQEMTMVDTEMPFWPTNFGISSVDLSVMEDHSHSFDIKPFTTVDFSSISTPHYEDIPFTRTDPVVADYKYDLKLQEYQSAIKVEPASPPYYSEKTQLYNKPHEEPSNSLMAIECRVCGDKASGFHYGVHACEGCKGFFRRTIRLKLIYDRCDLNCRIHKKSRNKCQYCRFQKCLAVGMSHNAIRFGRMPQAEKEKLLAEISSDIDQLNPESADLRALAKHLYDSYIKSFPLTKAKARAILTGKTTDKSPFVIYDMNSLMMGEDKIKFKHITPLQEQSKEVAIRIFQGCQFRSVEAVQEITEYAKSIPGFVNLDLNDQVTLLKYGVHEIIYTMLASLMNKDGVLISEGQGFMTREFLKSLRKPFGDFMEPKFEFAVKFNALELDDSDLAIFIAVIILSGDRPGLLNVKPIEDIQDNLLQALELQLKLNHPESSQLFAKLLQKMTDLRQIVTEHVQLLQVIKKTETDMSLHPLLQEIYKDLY
Outline: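 Liver-derived HepG2 cells expressing an exogenous NR-Gal4 chimera alongside GAL4-UAS reporter genes; 24 h exposure. Fluorescence of reporter RT-PCR products, separated by capillary electrophoresis, gives mRNA induction relative to DMSO.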

[8] = target: human Retinoic Acid Receptor gamma (RARg), RARG (gene 5916) (UniProt P13631); assay: ATG_RARg_TRANS: Attagene TRANS-FACTORIAL HepG2 Assay for human Retinoic Acid Receptor gamma (RARg) (AID 2283009; active = hit-call score of the fitted dose curve at least 0.9, where 1 is the maximum)
Sequence of human Retinoic Acid Receptor gamma (RARg), RARG (gene 5916) (P13631 whole entry, looked up, the tested form may be a part): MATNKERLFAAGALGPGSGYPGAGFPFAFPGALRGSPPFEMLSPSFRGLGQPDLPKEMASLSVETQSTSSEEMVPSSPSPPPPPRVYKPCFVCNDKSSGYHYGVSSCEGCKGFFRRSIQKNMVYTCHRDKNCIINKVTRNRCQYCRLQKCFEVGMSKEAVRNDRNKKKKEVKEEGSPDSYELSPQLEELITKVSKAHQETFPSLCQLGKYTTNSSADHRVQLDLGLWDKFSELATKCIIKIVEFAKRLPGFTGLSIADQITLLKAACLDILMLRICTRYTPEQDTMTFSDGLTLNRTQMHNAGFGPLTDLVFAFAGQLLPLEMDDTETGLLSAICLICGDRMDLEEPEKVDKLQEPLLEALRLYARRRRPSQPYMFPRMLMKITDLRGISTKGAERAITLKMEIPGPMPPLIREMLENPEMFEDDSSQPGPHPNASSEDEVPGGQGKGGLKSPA
Outline: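 Readout: reporter transcript levels via RT-PCR, 6-FAM primer-extension labelling, HpaI digestion and capillary electrophoresis. Cells: HepG2 carrying transfected RARg-GAL4 chimera plus UAS reporter set. Dosing 24 h; DMSO negative control.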

[9] = target: human Peroxisome Proliferator-activated Receptor delta (PPARd), PPARD (gene 5467) (UniProt Q03181); assay: ATG_PPARd_TRANS: Attagene TRANS-FACTORIAL HepG2 Assay for human Peroxisome Proliferator-activated Receptor delta (PPARd) (AID 2283002; active = hit-call score of the fitted dose curve at least 0.9, where 1 is the maximum)
Sequence of human Peroxisome Proliferator-activated Receptor delta (PPARd), PPARD (gene 5467) (Q03181 whole entry, looked up, the tested form may be a part): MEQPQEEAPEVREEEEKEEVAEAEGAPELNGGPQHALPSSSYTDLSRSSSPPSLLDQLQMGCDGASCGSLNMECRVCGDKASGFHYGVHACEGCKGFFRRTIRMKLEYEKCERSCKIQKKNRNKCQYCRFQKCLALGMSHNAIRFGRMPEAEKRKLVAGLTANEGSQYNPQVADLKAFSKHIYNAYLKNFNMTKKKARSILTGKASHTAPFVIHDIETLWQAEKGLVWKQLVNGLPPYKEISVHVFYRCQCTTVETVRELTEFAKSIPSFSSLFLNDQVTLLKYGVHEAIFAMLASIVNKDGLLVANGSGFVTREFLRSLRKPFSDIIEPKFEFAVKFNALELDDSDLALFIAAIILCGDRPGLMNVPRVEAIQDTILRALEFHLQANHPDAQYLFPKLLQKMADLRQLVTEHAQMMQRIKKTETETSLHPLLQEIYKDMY
Outline: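 Multiplexed trans-activation format: HepG2 liver cells expressing exogenous NR-Gal4 chimeras and GAL4-UAS reporters were exposed for 24 h. Reporter mRNA was detected by RT-PCR with capillary electrophoresis fluorescence; activity fitted as gain of signal relative to DMSO.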

[10] = target: Nuclear receptor subfamily 1 group I member 2 (Homo sapiens) (UniProt O75469); assay: ATG_PXR_TRANS: Attagene TRANS-FACTORIAL HepG2 Assay for human Pregnane X Receptor (PXR) (AID 2283008; active = hit-call score of the fitted dose curve at least 0.9, where 1 is the maximum)
Sequence of Nuclear receptor subfamily 1 group I member 2 (Homo sapiens) (O75469 whole entry, looked up, the tested form may be a part): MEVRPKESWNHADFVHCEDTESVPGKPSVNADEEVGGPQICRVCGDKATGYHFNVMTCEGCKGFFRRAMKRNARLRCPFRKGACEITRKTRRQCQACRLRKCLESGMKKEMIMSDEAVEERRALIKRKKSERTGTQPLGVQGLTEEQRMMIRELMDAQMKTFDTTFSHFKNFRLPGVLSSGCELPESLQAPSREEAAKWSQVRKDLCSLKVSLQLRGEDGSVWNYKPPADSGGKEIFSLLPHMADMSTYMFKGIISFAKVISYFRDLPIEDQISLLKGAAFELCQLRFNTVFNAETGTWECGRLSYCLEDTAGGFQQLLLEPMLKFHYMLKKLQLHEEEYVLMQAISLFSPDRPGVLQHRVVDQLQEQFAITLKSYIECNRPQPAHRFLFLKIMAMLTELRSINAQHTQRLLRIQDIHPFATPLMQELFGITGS
Outline: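 HepG2 transfected (FuGene 6) with GAL4-UAS reporter units + PXR-Gal4 chimera; dosed 24 h. Total RNA → oligo(dT) RT → PCR → 6-FAM primer extension → HpaI cut → CE. Gain-of-signal vs DMSO.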

Measured: AC50

CCOC(=O)COc1cc(-n2ncc(C(F)(F)F)c(C)c2=O)c(F)cc1Cl
inactive: [1] | [2] | [3] | [4] | [5] | [6] | [7] | [8]

COC(=O)c1cccc(C)c1S(=O)(=O)NC(=O)Nc1nc(OCC(F)(F)F)nc(N(C)C)n1
inactive: [1] | [2] | [9] | [4] | [5] | [6] | [7] | [10] | [8]

CCCCCOC(=O)COc1cc(N2C(=O)C3=C(CCCC3)C2=O)c(F)cc1Cl
active: [1] 26.5 µM | [6] 14.3 µM
inactive: [2] | [3] | [4] | [5] | [7]

COC(=O)c1ccc(CNS(C)(=O)=O)cc1S(=O)(=O)NC(=O)Nc1nc(OC)cc(OC)n1
inactive: [1] | [2] | [3] | [4] | [5] | [6] | [7] | [10]

CSC(=O)c1cccc2nnsc12
inactive: [1] | [2] | [3] | [4] | [6] | [7] | [8]

CCN(Cc1c(F)cccc1Cl)c1c([N+](=O)[O-])cc(C(F)(F)F)cc1[N+](=O)[O-]
active: [6] 12.9 µM | [10] 3.41 µM
inactive: [1] | [2] | [9] | [4] | [5] | [7] | [8]

COC(=O)c1ccccc1C(=O)O
inactive: [1] | [2] | [4] | [6] | [7] | [8]

Oc1ccc(C(c2ccc(O)cc2)C(Cl)(Cl)Cl)cc1
active: [1] 30.3 µM | [2] 31.4 µM | [4] 27.6 µM | [6] 19.8 µM
inactive: [3] | [7]

CCCOC(=O)NCCCN(C)C
inactive: [1] | [2] | [3] | [4] | [5] | [6] | [7]

CCSC(=O)N(CC(C)C)CC(C)C
inactive: [1] | [2] | [4] | [5] | [6] | [7]

CCOC(=O)C(C)Oc1ccc(Oc2nc3ccc(Cl)cc3o2)cc1 (stereo not drawn)
inactive: [1] | [2] | [4] | [5] | [6] | [7]

COC(=O)c1ccc(I)cc1S(=O)(=O)NC(=O)Nc1nc(C)nc(OC)n1
inactive: [1] | [2] | [3] | [4] | [6] | [7]

COc1nc(C)nc(NC(=O)NS(=O)(=O)c2ccccc2OCCCl)n1
inactive: [1] | [2] | [9] | [4] | [6] | [7] | [8]

O=C(O)c1ccccc1
inactive: [1] | [2] | [3] | [4] | [6] | [7]

CCCCCCC(C)OC(=O)COc1nc(F)c(Cl)c(N)c1Cl (stereo not drawn)
active: [1] 18.3 µM | [2] 34.2 µM | [4] 34.9 µM | [6] 13.6 µM
inactive: [9]

O=C(c1ccccc1)C1CCCCC1
inactive: [1] | [2] | [9] | [4] | [5] | [6] | [7] | [8]
active: [7] 61.5 µM

CCCCOC(=O)[C@@H](C)Oc1ccc(Oc2ccc(C(F)(F)F)cn2)cc1
inactive: [1] | [2] | [3] | [4] | [5] | [6] | [7] | [10] | [8]

CCOC(=O)C(C)Oc1ccc(Oc2cnc3cc(Cl)ccc3n2)cc1 (stereo not drawn)
inactive: [1] | [2] | [3] | [4] | [6] | [7] | [8]
